Structures are written as SMILES. Values without a mark were called inactive.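 The calls were made as follows: active = viability at or under a set limit in both replicates, limit being median viability minus 3 SD (cut at about 48% in these data, passing the limit was not always enough); inconclusive = at or under the limit in just one replicate; inactive = at or above the limit in both replicates.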

The experiment can be described thus: H69AR cell proliferation blockers – human, duplicate replicates, primary screen (AID 580).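 Also: 100% = mean luminescence of untreated wells and 0% = no signal.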 Conditions: H69AR lung tumor cells viability, ATP luminescence, 72 h; at 10 µM; hits give low values.
The term viability denotes a read-out of living cells in per cent, often relative to untreated cells. As to `Cc1ccc(CNC(=O)C2CCCN(S(=O)(=O)c3cnc[nH]3)C2)cc1` (stereo unspecified), the viability is 106%.

Turning to `COc1cc2c(cc1OC)C(c1ccc(C)o1)CC(=O)N2` (stereo unspecified), the viability was 89.4%.

On to `COc1ccc(S(=O)(=O)Nc2ccc(F)c(Cl)c2)cc1OC`, for which the viability was 96.6%.

In the case of `O=C(OCCN(CCOC(=O)c1ccncc1)S(=O)(=O)c1cccs1)c1ccncc1`, the viability was 104%.

As for `N#CCCN(Cc1cccnc1)C(=O)Nc1ccc(Cl)c(Cl)c1`, the viability is 91.2%.

For `NC(=O)CN1C(=O)C(O)(CC(=O)c2ccccc2O)c2ccccc21` (stereo unspecified), the viability was 91.8%.

Turning to `CCCOc1ccc(C2C(C(=O)OC)=CN(CCOC)C=C2C(=O)OC)cc1`, the viability is 90.4%.

For the compound `C(=N\c1c(-c2ccccc2)nc2n1CCS2)/c1ccccc1`, the viability is 100%.

As to `COC(=O)c1cn(NC(=O)C2CCCO2)c(=O)c2ccccc12` (stereo unspecified), the viability was 96.6%.

Consider `CCN1CCN(C(=O)C2CC(c3ccc(F)cc3)=NO2)CC1` (stereo unspecified), for which the viability was 99.1%.

Regarding `CCOC(=O)C1CCN(Cc2ccc(OC)c(C)c2OC)CC1`, the viability is 86.9%.

Take `Cn1c(NC(=O)c2ccccc2NC(=O)C(C)(C)C)nc2ccccc21`: the viability is 60.6%.

Regarding `Cc1cccc(CN2CCC(CNC(=O)C3CCCN(S(=O)(=O)c4cnc[nH]4)C3)CC2)c1` (stereo unspecified), the viability was 89.8%.

Turning to `CC1CC(NC(=O)c2cnc3n(c2=O)CCS3)CC(C)(C)C1` (stereo unspecified), the viability is 91.7%.

With `CC1CCCN(S(=O)(=O)c2coc(C(N)=O)c2)C1` (stereo unspecified), the viability is 94.6%.

As for `O=C(NCc1ccc2c(c1)OCO2)C1CCCN(S(=O)(=O)c2cccc3cccnc23)C1` (stereo unspecified), the viability is 83.3%.

Source of the values: PubChem BioAssay.
